Records with an inconclusive call do not appear. Calls of active or inactive are those of the source. Calls follow the shape of the dose curve; as a rule, active = well fitted inhibition curve with a large enough effect; inconclusive = small, poorly fitted or top-dose-only effect; inactive = flat fitted curve, though single readings scatter.
system: CP250; assay: qHTS profiling for inhibitors of Plasmodium falciparum proliferation (AID 504749); also: nearly all actives have a fitted effect of over 60% in size;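 as to activity, negative = inhibition: 0% = DMSO vehicle and full inhibition = artemisinin control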; settings: P. falciparum in erythrocytes, SYBR Green DNA, 72 h; series mostly up to 28.7 µM; activity, negative = inhibition: at the top concentration
Procedure, shortened: (§1)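 P. falciparum-infected erythrocytes (0.3% parasitemia, 2.5% hematocrit) incubated with compound 72 h at 37 C, 5% CO2. Parasite DNA detected by SYBR Green after lysis, overnight at room temperature; normalised to 0.29 uM artemisinin and DMSO.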
Potency is read from the fitted curve at half-maximal effect.

Compound | activity, negative = inhibition | Potency
CN1CCN(C2Cc3ccccc3Sc3ccc(Cl)cc32)CC1 (stereo not given) | -8.52% (inactive) | 
Cc1cc2c(cc1S(N)(=O)=O)S(=O)(=O)CCC2 | 0.562% [at 12.8 µM] (inactive) | 
CCOc1nc2cccc(C(=O)O)c2n1Cc1ccc(-c2ccccc2-c2nn[nH]n2)cc1 | -24.9% (inactive) | 
NC1CCN(c2cccc(Cl)n2)CC1 | 5.03% (inactive) | 
CNC(=O)Oc1ccc2c(c1)[C@]1(C)CCN(C)[C@@H]1N2C |  | 1.58 µM (active)
CCOC(CN1CCN(CC(C)C(=O)c2ccccc2)CC1)c1ccccc1 (stereo not given) | -5.76% (inactive) | 
CSc1ccc2c(c1)C(N1CCN(C)CC1)Cc1ccccc1S2 (stereo not given) | -27% (inactive) | 
CCN(CC)CCNC(C(=O)OCCC(C)C)c1ccccc1 (stereo not given) | -25.3% (inactive) | 
CCCc1c(OCCCCc2nn[nH]n2)ccc(C(C)=O)c1O | -24.2% (inactive) | 
CCCCN1CCCC[C@H]1C(=O)Nc1c(C)cccc1C | -0.606% (inactive) | 
CC(CN1c2ccccc2Sc2ccccc21)N(C)C (stereo not given) | 9.11% (inactive) | 
O=C1NS(=O)(=O)c2ccccc21 | 5.77% (inactive) | 
Cc1ccc2nc(N)[nH]c(=O)c2c1Sc1ccncc1 |  | 2.24 µM (active)
Cc1cc(N)c2ccccc2[n+]1CCCCCCCCCC[n+]1c(C)cc(N)c2ccccc21 |  | 0.708 µM (active)
CCCCOc1cc(C(=O)OCCN(CC)CC)ccc1N | 2.64% [at 12.8 µM] (inactive) | 
CN(C)CCN(Cc1ccccc1)c1ccccn1 | -18.5% (inactive) | 
Cc1c(O)cccc1C(=O)N[C@@H](CSc1ccccc1)[C@H](O)CN1C[C@H]2CCCC[C@H]2C[C@H]1C(=O)NC(C)(C)C | -15.5% (inactive) | 
CNCCCC1c2ccccc2C=Cc2ccccc21 | -15.8% [at 12.8 µM] (inactive) | 

system: CP252; assay: as above; settings: P. falciparum in erythrocytes, SYBR Green DNA, 72 h; series mostly up to 28.7 µM; activity, negative = inhibition: at the top concentration
Procedure, shortened: as §1

Compound | activity, negative = inhibition | Potency
CN1CCN(C2Cc3ccccc3Sc3ccc(Cl)cc32)CC1 (stereo not given) | -18.6% (inactive) | 
Cc1cc2c(cc1S(N)(=O)=O)S(=O)(=O)CCC2 | 0.574% [at 12.8 µM] (inactive) | 
NC1CCN(c2cccc(Cl)n2)CC1 | -5.86% (inactive) | 
CNC(=O)Oc1ccc2c(c1)[C@]1(C)CCN(C)[C@@H]1N2C |  | 1.78 µM (active)
CCOC(CN1CCN(CC(C)C(=O)c2ccccc2)CC1)c1ccccc1 (stereo not given) | -20.6% (inactive) | 
CN1CCC[C@@H]1Cc1c[nH]c2ccc(CCS(=O)(=O)c3ccccc3)cc12 | -17.8% (inactive) | 
CCCc1c(OCCCCc2nn[nH]n2)ccc(C(C)=O)c1O | -8.29% (inactive) | 
CCCCN1CCCC[C@H]1C(=O)Nc1c(C)cccc1C | -19.5% (inactive) | 
CN1CCCCC1CCN1c2ccccc2Sc2ccc(S(C)=O)cc21 (stereo not given) | -25.9% (inactive) | 
c1ccc(CN(CC2=NCCN2)c2ccccc2)cc1 | -23.3% (inactive) | 
CC(CN1c2ccccc2Sc2ccccc21)N(C)C (stereo not given) | 3.54% (inactive) | 
O=C1NS(=O)(=O)c2ccccc21 | 6.68% (inactive) | 
Cc1ccc2nc(N)[nH]c(=O)c2c1Sc1ccncc1 |  | 1.58 µM (active)
Cc1cc(N)c2ccccc2[n+]1CCCCCCCCCC[n+]1c(C)cc(N)c2ccccc21 |  | 0.447 µM (active)
[Cl][In]([Cl])[Cl] | -8.33% (inactive) | 
CCCCOc1cc(C(=O)OCCN(CC)CC)ccc1N | -0.485% [at 12.8 µM] (inactive) | 
OCCN1CCN(CCCN2c3ccccc3Sc3ccc(Cl)cc32)CC1 |  | 3.55 µM (active)
CNCCCC1c2ccccc2C=Cc2ccccc21 | -27.4% [at 12.8 µM] (inactive) | 

system: CP256; assay: as above; settings: P. falciparum in erythrocytes, SYBR Green DNA, 72 h; series mostly up to 28.7 µM; activity, negative = inhibition: at the top concentration
Procedure, shortened: as §1

Compound | activity, negative = inhibition | Potency
CN1CCN(C2Cc3ccccc3Sc3ccc(Cl)cc32)CC1 (stereo not given) | -12.8% (inactive) | 
Cc1cc2c(cc1S(N)(=O)=O)S(=O)(=O)CCC2 | 1.38% [at 12.8 µM] (inactive) | 
CCOc1nc2cccc(C(=O)O)c2n1Cc1ccc(-c2ccccc2-c2nn[nH]n2)cc1 | -4.03% (inactive) | 
NC1CCN(c2cccc(Cl)n2)CC1 | -26.6% (inactive) | 
CNC(=O)Oc1ccc2c(c1)[C@]1(C)CCN(C)[C@@H]1N2C |  | 2 µM (active)
CCOC(CN1CCN(CC(C)C(=O)c2ccccc2)CC1)c1ccccc1 (stereo not given) | -24% (inactive) | 
CC(C)(C)C(=O)C(Oc1ccc(Cl)cc1)n1ccnc1 (stereo not given) | -26.1% (inactive) | 
CSc1ccc2c(c1)C(N1CCN(C)CC1)Cc1ccccc1S2 (stereo not given) | -26.8% (inactive) | 
CCCc1c(OCCCCc2nn[nH]n2)ccc(C(C)=O)c1O | -7.93% (inactive) | 
CCCCN1CCCC[C@H]1C(=O)Nc1c(C)cccc1C | -9.42% (inactive) | 
c1ccc(CN(CC2=NCCN2)c2ccccc2)cc1 | -27.3% (inactive) | 
CC(CN1c2ccccc2Sc2ccccc21)N(C)C (stereo not given) | 1.29% (inactive) | 
O=C1NS(=O)(=O)c2ccccc21 | 6.37% (inactive) | 
Cc1ccc2nc(N)[nH]c(=O)c2c1Sc1ccncc1 |  | 10 µM (active)
CN(C)CCCN1c2ccccc2Sc2ccc(Cl)cc21 | -26.5% (inactive) | 
Cc1cc(N)c2ccccc2[n+]1CCCCCCCCCC[n+]1c(C)cc(N)c2ccccc21 |  | 0.0794 µM (active)
CCCCOc1cc(C(=O)OCCN(CC)CC)ccc1N | 2.14% [at 12.8 µM] (inactive) | 
CN(C)CCN(Cc1ccccc1)c1ccccn1 | -16.8% (inactive) | 
OCCN1CCN(CCCN2c3ccccc3Sc3ccc(Cl)cc32)CC1 |  | 3.98 µM (active)
